Source: PubChem BioAssay AID652048 (National Center for Advancing Translational Sciences (NCATS), 2013)
Screen size: about 410,000 compounds; about 2,400 (0.59%) were called active. Rule as the data show it: active = max activation above about 30%; inactive = the rest. For the sample, actives were picked, then their nearest neighbours and some compounds at random.
Also: 0% is about no effect.

These molecules were tested against D(3) dopamine receptor (Homo sapiens) (UniProt P35462) (assay: qHTS of D3 Dopamine Receptor Agonist: qHTS). Settings: D3R DiscoveRx beta-arrestin cells, luminescence, 90 min; hits give high values.
Sequence of D(3) dopamine receptor (Homo sapiens) (P35462 whole entry, looked up): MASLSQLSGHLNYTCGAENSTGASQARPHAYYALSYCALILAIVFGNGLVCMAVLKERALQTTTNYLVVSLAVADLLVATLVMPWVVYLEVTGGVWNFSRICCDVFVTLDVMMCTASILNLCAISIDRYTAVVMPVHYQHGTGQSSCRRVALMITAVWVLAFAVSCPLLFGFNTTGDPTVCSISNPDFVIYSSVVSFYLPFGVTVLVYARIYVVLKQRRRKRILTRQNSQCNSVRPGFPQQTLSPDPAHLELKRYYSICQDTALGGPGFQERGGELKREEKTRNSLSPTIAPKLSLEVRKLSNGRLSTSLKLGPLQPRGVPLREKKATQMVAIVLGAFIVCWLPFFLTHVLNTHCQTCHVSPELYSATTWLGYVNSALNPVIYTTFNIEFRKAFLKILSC
Method in brief: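 Agonist mode: compounds and dopamine controls were applied to plated cells for 90 min at 37 degrees C after an overnight attachment at 1500 cells/well. Luminescent read-out followed 30 - 60 minutes at room temperature with DiscoveRx detection reagent.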
For `Fc1ccc(-c2nn(-c3ccccc3Cl)c3c2cnc2ccccc23)cc1`, the max activation was 0.11% (inactive).
`O=C(CSc1nccn1-c1ccc(F)cc1)Nc1cccc2ccccc12` was tested, and the max activation was 7.68% (inactive).
For `COc1ccc(C(=O)O/N=C(\N)Cc2ccc(Cl)cc2Cl)cc1OC`, the max activation was 36.2% (active).
In the case of `CN(Cc1cccc2ncccc12)C(=O)CC1C(=O)NCCN1Cc1ccc(F)cc1` (stereo not drawn), the max activation is reported as 32.9% (active).
For `CCOC(=O)c1sc(NC(=O)/C=C/c2ccc(C(C)C)cc2)c(C(=O)OCC)c1C`, the max activation was -9.68% (inactive).
In the case of `O=C1C(c2[nH]c3ccccc3c2O)=Nc2ccccc21`, the max activation is reported as -8.96% (inactive).
With `CCOC(=O)c1c(-c2ccc(OC)cc2)oc2ccc(OCc3ccc(C(=O)OC)cc3)cc12` the max activation was 9.24% (inactive).
In the case of `CCOC(=O)c1ccc(NC(=O)c2nc[nH]c2C(=O)NCc2ccccc2)cc1`, the max activation is reported as 56.5% (active).
With `CCCC(=O)N1CCN(c2nc3c(OC)ccc(C)c3s2)CC1` the max activation was 3.21% (inactive).
With `COC(=O)c1ccccc1NC(=O)Cn1c(=O)n(-c2cccc(C(F)(F)F)c2)c(=O)c2c(C)c(C)sc21` the max activation was -14.9% (inactive).
For `Cc1ccc(C(=O)COC(=O)c2cccc(N3C(=O)c4c(C)nc5ccccc5c4C3=O)c2)cc1C`, the max activation was 40.4% (active).
For `CCC(=O)Nc1ccc2c(c1)nc(CCN1CCN(c3ccccn3)CC1)n2C`, the max activation was 38.1% (active).
In the case of `CC(C)=CCc1ccc(O)c(=O)cc1C(C)C`, the max activation is reported as -8.37% (inactive).
In the case of `Cc1cc2nc(-c3ccc(NC(=O)c4cc5ccccc5o4)cc3)oc2cc1C`, the max activation is reported as 2.05% (inactive).
In the case of `O=C(CCCCn1c(=O)c2ccccc2n(CC(=O)Nc2cccc(C(F)(F)F)c2)c1=O)NCc1ccc2c(c1)OCO2`, the max activation is reported as 6.91% (inactive).
In the case of `O=C(Cn1cnc2c(oc3ccccc32)c1=O)Nc1ccc(OC(F)(F)F)cc1`, the max activation is reported as 2.62% (inactive).
For `Cc1cccc(N2CCN(C(=O)CCSCc3ccccc3F)CC2)c1C`, the max activation was -6.07% (inactive).
For `COc1cc(OC)cc(C(=O)NCC(=O)OCc2csc(-c3ccccc3)n2)c1`, the max activation was -7.01% (inactive).
`CSc1ccc(/C=N\NC(=O)COc2ccc(Cl)cc2Br)cc1` was tested, and the max activation was 32.8% (active).
`COC(=O)c1cc(NC(=O)CCc2c(C)nc3c4c(C)cc(C)nc4nn3c2C)cc(C(=O)OC)c1` was tested, and the max activation was -21.8% (inactive).
In the case of `Cc1ccc(CNC(=O)[C@@H](NC(=O)Cc2ccccc2)C(C)C)cc1`, the max activation is reported as -1.46% (inactive).
`O=C(OCc1ccccc1)c1ccc(O)cc1` was tested, and the max activation was 3.77% (inactive).
With `COc1cc2ccccc2cc1C(=O)Nc1cccc(-c2nc3ccccc3o2)c1` the max activation was 9.76% (inactive).
For `Cc1cc(Cl)ccc1NC(=S)N1CCC(C(N)=O)(N2CCCCC2)CC1`, the max activation was 5% (inactive).
In the case of `Cc1cccc(C(CC(=O)NCC2(c3ccccc3)CCCC2)c2ccccc2)c1O` (stereo not drawn), the max activation is reported as -11.1% (inactive).
For `CCOc1ccccc1NC(=O)Cc1cccs1`, the max activation was 49.3% (active).
With `O=C(Cn1nnc(-c2ccccc2)n1)N/N=C/c1ccc(-c2ccc(Cl)cc2)o1` the max activation was 34.9% (active).
`COc1ccc(OC)c(-c2c(=O)n(OCc3ccccc3Br)c3ccccc3[n+]2[O-])c1` was tested, and the max activation was -6.63% (inactive).
For `Cc1cc(C)cc(NC(=O)N(C)Cc2ccccc2)c1`, the max activation was -3.6% (inactive).
In the case of `COc1cccc(Nc2nc3ccccc3c3nncn23)c1`, the max activation is reported as 10.1% (inactive).
For `O=P(O)(O)OC[C@H](O)CO`, the max activation was -12.8% (inactive).
For `CCOCCn1c(-c2ccccc2)nc2ccccc21`, the max activation was 65.4% (active).
`Cc1ccccc1Nc1nn2c(=O)c3ccc(C(=O)NCCc4ccc(Cl)cc4)cc3nc2s1` was tested, and the max activation was 4.22% (inactive).
`O=C1c2ccccc2S(=O)(=O)N1Cc1c(F)cccc1Cl` was tested, and the max activation was -0.264% (inactive).
With `C[C@H](NC(=O)c1nc[nH]c1C(=O)N[C@@H](C)C(=O)OC(C)(C)C)C(=O)OC(C)(C)C` the max activation was -3.39% (inactive).
With `Cc1oc2c(F)c(F)c(F)c(F)c2c1S(=O)(=O)Nc1cccc(C(F)(F)F)c1` the max activation was 39.8% (active).
With `O=C(CC[C@H]1O[C@@H](n2ccc(=O)[nH]c2=O)[C@H](O)[C@@H]1O)N[C@H](Cc1ccccc1)C(=O)NCCCN1CCCC1=O` the max activation was -10.2% (inactive).
For `CC(C)(C)OC(=O)N1CCC(c2c(C(=O)NCc3ccccn3)cnn2-c2ccc(F)cc2)CC1`, the max activation was -0.963% (inactive).
`CC(C)c1ccccc1OCC(O)CN(CC(O)COc1cccc2ccccc12)C(C)C` (stereo not drawn) was tested, and the max activation was 13.3% (inactive).
With `Cc1ccccc1C(=O)Nc1sc2c(c1C(=O)N1CCC(C)CC1)CCCC2` the max activation was -2.21% (inactive).
With `COc1ccccc1C(=O)NC(CCSC)C(=O)N1CCN(C/C=C/c2ccccc2)CC1` (stereo not drawn) the max activation was -0.587% (inactive).
With `COc1ccc(NC(=O)c2sc3nc(-c4cc5cccc(OC)c5oc4=O)[nH]c(=O)c3c2C)cc1` the max activation was -8.2% (inactive).
With `COc1ccc(CCNC(=O)c2cc(=O)c3c(C)cc(C)cc3o2)cc1OC` the max activation was 21.9% (inactive).
In the case of `C#C[C@]1(O)CC[C@H]2[C@@H]3CCC4=C/C(=N/O)CC[C@@H]4[C@H]3CC[C@@]21CC`, the max activation is reported as 4.22% (inactive).
`CC1(C)[C@@H]2CC[C@@]1(C)[C@H](OC(=O)CSC#N)C2` was tested, and the max activation was -0.173% (inactive).
With `Cc1cccc(C(=O)OC(C)C(=O)NC2CCCc3ccccc32)c1O` (stereo not drawn) the max activation was -10.5% (inactive).
In the case of `O=CN1CCN(C(=O)c2ccc(Br)o2)CC1`, the max activation is reported as -4.54% (inactive).
In the case of `CC(=O)NC(=O)c1ccccc1O`, the max activation is reported as -11.8% (inactive).
With `O=C1N(Cc2ccccc2)c2ccc(Cl)cc2C1(O)c1c[nH]c2ccccc12` (stereo not drawn) the max activation was 8.47% (inactive).
In the case of `Cc1ccc(-c2nn(-c3ccccc3)cc2/C=C/C(=O)Nc2cccc(S(N)(=O)=O)c2)cc1`, the max activation is reported as 38.3% (active).
With `CCNS(=O)(=O)c1cc(-c2nnc(Nc3cccc(C(F)(F)F)c3)c3ccccc23)ccc1C` the max activation was 13.3% (inactive).
In the case of `O=C(Nc1cccc(C(F)(F)F)c1)c1cc(Br)cc(Br)c1O`, the max activation is reported as 0.389% (inactive).
With `Cc1ccc(NC(=O)c2oc3ccc(S(=O)(=O)N4CCCCC4)cc3c2C)cc1Cl` the max activation was -12.7% (inactive).
